Only some compounds are listed: those with a hit (about 12% of all), similar ones and a draw of the others.
BAZ2B block = BAZ2B (human) inhibition | Q9UIF8 | AlphaScreen BAZ2B-H3K14Ac peptide displacement | Potency, µM (doses to about 114 µM), most hits filed as inhibitors | actives 4.4% (n = 360,000); note: nearly all actives have a fitted effect of over 60% in size
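In this displacement format the biotinylated H3(5-23) peptide acetylated at Lys14 serves as ligand at 50 nM, with BAZ2B at 50 nM in PBS pH 7.4 containing 0.01% Tween-20. Donor and acceptor beads are 10 ug/mL final.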
L3MBTL1 inh = inhibitors of human L3MBTL1. AID 485360. AlphaScreen L3MBTL1–H3K9me1 peptide binding. actives 0.66% (n = 230,000). Potency, µM (doses to about 57.1 µM), most hits filed as inhibitors; note: nearly all actives have a fitted effect of over 60% in size
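First, the protein-peptide complex forms for 30 min at room temperature (L3MBTL1 50 nM, biotinylated H3K9me1 peptide 75 nM). Next, compounds are pin-transferred and incubated 30 min. Finally, AlphaScreen beads are added and read after 30 min.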
Sfp PPTase inh = Sfp phosphopantetheinyl transferase inhibition. Q9F4F7. Biochemical Sfp PPTase activity, qHTS. Potency, µM, usual class: inhibitors. actives 3.5% (n = 310,000);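 note: the enzyme is Sfp with the accession as filed and its product quenches rhodamine fluorescence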
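Buffer: 50 mM Hepes-Na pH 7.6, 10 mM MgCl2, 0.01% Nonidet P-40, 0.01% BSA. Enzyme 15 nM, pre-exposed to compound 15 min; substrates then added and fluorescence change tracked over 30 min.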
JMJD2A Tudor = JMJD2A Tudor domain (human) inhibition; O75164; AlphaScreen JMJD2A-Tudor / H3K4me3 peptide binding; Potency, µM (doses to about 114 µM), most hits filed as inhibitors; actives 4.4% (n = 390,000); note: nearly all actives have a fitted effect of over 50% in size
G9a block = G9a (human) methyltransferase inhibition. Q96KQ7. G9a H3K9 monomethylation, AlphaScreen, 2 h. Potency, µM (doses to about 102 µM), hits mostly inhibitors. actives 8.8% (n = 350,000). AID 504332; note: nearly all actives have a fitted effect of over 75% in size
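Step 1: enzyme (final 20 nM) with compound, 15 min RT. Step 2: substrate peptide 500 nM and SAM 20 uM, 2 h RT. Step 3: anti-H3K9me1 antibody and AlphaScreen beads, 10 min, then plate read.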
HP1b chromo inh = inhibitors of HP1-beta chromodomain binding to methylated histone tails | P83916 | AlphaScreen HP1-beta / biotin-H3K9me3 peptide binding | Potency, µM (top dose mostly 114 µM), most hits filed as inhibitors | actives 0.56% (n = 390,000) | AID 540317; note: nearly all actives have a fitted effect of over 70% in size
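HP1-beta protein (50 nM final) preincubated 30 min at room temperature with biotinylated H3(1-18)K9me3 peptide (50 nM) in PBS pH 7.4, 0.01% Tween-20, then compound added for 30 min. AlphaScreen streptavidin donor/nickel chelate acceptor beads (10 ug/mL final), 30 min dark, luminescence read.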
A number is an active result; 0 = inactive; ? = inconclusive; - = not tested or not shown; ! = a repeat was not active; [ ] = dose if it differs, or a comment. Calls come from the whole dose curve; as a rule, active = well fitted curve in the direction sought with a large enough effect; inconclusive = small, poorly fitted or top-dose-only effect, or another doubt; inactive = no such curve, though single readings can be large; an effect the other way counts as inactive or inconclusive.

SMILES	BAZ2B block	L3MBTL1 inh	Sfp PPTase inh	JMJD2A Tudor	G9a block	HP1b chromo inh
CCN(Cc1ccccc1)C(=O)CSc1ncn[nH]1	0	-	0	0	44.7µM	0
COc1ccc(NC(=O)c2ccc3nc(CCc4ccccc4)oc3c2)cc1	0	-	-	0	0	0
COC(=O)C1CCN(C2=C(NS(=O)(=O)c3ccc(Cl)cc3)C(=O)c3ccccc3C2=O)CC1	11µM	?	0	?	0	?
O=C(Cn1ccn(-c2ccc(F)cc2)c(=O)c1=O)Nc1ccccc1C(F)(F)F	0	-	-	0	0	0
O=S(=O)(NCC(c1ccco1)N1CCN(c2ccccc2)CC1)c1ccccc1 (stereo unspecified)	0	-	-	0	0	0
O=C(NC(NC(=S)Nc1ccccc1C(=O)O)C(Cl)(Cl)Cl)c1cccc([N+](=O)[O-])c1 (stereo unspecified)	0	0	0	79.4µM	?	0
CCc1ccccc1NC(=O)CCS(=O)(=O)c1ccc(Br)cc1	79.4µM	-	0	?	50.1µM	?
CCc1ccccc1NS(=O)(=O)c1ccc(NC(=O)N2CCCC2)cc1	0	-	-	0	0	0
COc1ccc(C(=O)/C=C/Nc2ccc(S(=O)(=O)Nc3cc(OC)nc(OC)n3)cc2)c(OC)c1	0	-	0	0	25µM	0
COC(=O)c1c(NC(NC(=O)C(C)(C)C)C(Cl)(Cl)Cl)sc2c1CCC2 (stereo unspecified)	0	0	?	0	?	0
C/C(CCC(=O)O)=N/Nc1ccc([N+](=O)[O-])cc1[N+](=O)[O-]	?	0	0	?	?	0
Cc1ccc(NC(=O)c2sc3ccccc3c2Cl)cc1	0	-	-	0	0	0
Cc1cc2oc(=O)cc(CN3CCCCC3)c2cc1C	0	-	0	0	0	0
CCOC(=O)C1CCCCN1Cc1cccc(OC)c1OC (stereo unspecified)	?	-	?	5.6µM	11µM	?
CNC(=O)c1c(NC(=O)CCS(=O)(=O)c2ccc(Cl)cc2)sc2c1CCN(C(=O)OC)C2	0	0	-	0	50µM	0
C=CCc1cc(Cl)ccc1OCCOCCNCCOC	71µM	0	0	10µM	?	?
Cc1cc(C)cc(NC(=O)C2CCCN(c3cnccn3)C2)c1 (stereo unspecified)	0	-	-	0	0	0
CCN1C(=O)/C(=C\c2nc3ccccc3c(=O)n2-c2ccccc2)c2ccccc21	50.1µM	0	0	44.7µM	?	0
Cc1ccc(C)c(NC(=O)Cn2c(=O)n(Cc3nc(C)no3)c(=O)c3cc4c(cc32)OCO4)c1	0	-	-	0	0	0
CCCN(CCC)C(=S)NC(=O)c1ccc(-c2ccccc2)cc1	?	?	?	50µM	0[12.7 µM]	0
COc1cc(OC)c2c(C)cc(=O)oc2c1C(CCN1CCCC(C)C1)c1ccc(N(C)C)cc1 (stereo unspecified)	-	-	0	28µM	-	?
O=C1c2cccc(O)c2C(=O)c2c(O)cccc21	?	0	28µM!	-	7.9µM	-
S=c1[nH]nc(-c2ccc(Cl)cc2)n1/N=C/C=C/c1ccco1	?	28.2µM	56.2µM	56.2µM	-	?
CCNc1ccc2noc3c2c1C(=O)c1ccccc1-3	32µM	?	0	?	?	?
O=S(=O)(c1ccc(F)cc1)N1CCN(CC2CC3C=CC2C3)CC1 (stereo unspecified)	50.1µM	-	0	11.2µM	22.4µM	?
SMILES	BAZ2B block	L3MBTL1 inh	Sfp PPTase inh	JMJD2A Tudor	G9a block	HP1b chromo inh
C=CCc1ccccc1OCCNCCCOC	0	0	0	2.5µM	8.9µM	0
COc1ccc(C(=O)Nc2ccc(N3CCOCC3)cc2)cc1S(=O)(=O)N1CCCC1	0	0	-	0	50µM	0
CCCOc1ccc(C(=O)NC(=S)Nc2nc(C)c(C(=O)N(C)C)s2)cc1	0	-	0	0	11.2µM	0
Cc1ccc(NC2=CC(c3ccccc3F)N(c3ccc(C)cc3)C2=O)cc1 (stereo unspecified)	?	-	-	0	?	0
CCCCc1ccc(NC(=O)c2ccc3c(c2)CCN3S(=O)(=O)c2ccccc2)cc1	0	-	-	0	0	0
CCOc1cc2[nH]c(=S)n(Cc3ccc(C(=O)NCCCN4CCOCC4)cc3)c(=O)c2cc1OCC	0	-	0	0	25.1µM	0
COc1cc(C(C#N)N2N=C(c3ccccc3)CC2c2ccccc2)ccc1O (stereo unspecified)	0	0	0	0	0	0
O=C(NC1CCCCC1)C(c1cccs1)N(C(=O)c1ccccn1)c1ccccc1 (stereo unspecified)	0	0	0	0	0	0
O=C(Nc1cccc(F)c1)N1CC[C@@]2(CCCN(C(=O)c3cc(C(F)(F)F)cc(C(F)(F)F)c3)C2)C1	-	-	0	-	0[12.7 µM]	-
C=CCN1C(=O)c2ccc(C(=O)N(C)Cc3ccc(C)o3)cc2C1=O	0	0	-	0	0[2.33 µM]	0
Cc1ccc(C2C(C#N)=C(N)Oc3n[nH]c(-c4ccccc4)c32)o1 (stereo unspecified)	?	-	?	16µM	22µM	?
COc1ccc(N2CCN(C(=O)c3ccc4c(c3)N(Cc3ccc(F)cc3)C(=O)c3ccccc3S4=O)CC2)cc1 (stereo unspecified)	0	-	-	?	?	0
Cc1cn2c(=O)cc(COc3ccc(NC(=O)c4cccc(F)c4)cc3)nc2s1	0	-	-	0	0	0
CCCCC(=O)Nc1ccc(C(=O)NNC(=O)CCc2ccccc2)cc1	0	0	0	0	0[2.33 µM]	0
C=CCN(C(=O)c1csnn1)C(C(=O)NC(C)(C)C)c1ccncc1 (stereo unspecified)	0	0	0	0	0	0
Cc1cc(=O)n2nc(N3CCC(C(=O)Nc4ccc(C)c(Cl)c4)CC3)sc2n1	0	-	-	0	0	0
CC(=O)OC1CCC2(C)C3CC(=O)C4(C)C(CC5OC6(CCC(C)CO6)C(C)C54)C3CC[C@H]2C1 (stereo partly specified)	-	-	0	-	0[2.33 µM]	-
COC(=O)C1=C(C)N(Cc2ccco2)C(=O)N[C@H]1c1ccccc1	0	0	0	-	?	-
COc1ccc(/C=C2/CC/C(=C\c3ccc(OC)c(OC)c3OC)C2=O)c(OC)c1OC	?	0	0	?	7.9µM	0
COc1ccc(CCN2CCC[C@H](CN3CCc4cc(OC)c(OC)cc4CC3=O)C2)cc1OC	-	-	0	-	-	-
O=C(c1cc(Cl)ccc1F)N1CCCC(Nc2ccc3c(c2)OCCO3)C1 (stereo unspecified)	?	-	0	?	79.4µM	0
CN1CCN(C(=O)/C(=C\c2ccccc2)c2ccccc2)CC1	0	-	0	0	?	0
O=C(CSc1nnc(-c2cnccn2)n1Cc1ccco1)c1ccccc1	0	0	0	0	44.7µM	0
